# From PubChem
# Shown are actives, neighbours in structure and some others; about 21% of the full set was active somewhere.
# D3 ag: D3 dopamine receptor (human) agonism. 0.58% of 410,000 active. max activation, %. D3R DiscoveRx beta-arrestin cells, luminescence, 90 min. AID 652048. P35462; in the data active = max activation above about 30%; note: 0% is about no effect
#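 Cells at 1500/well, incubated overnight, then treated with pinned compounds (dopamine as control) for 90 min at 37 degrees C. DiscoveRx reagent added for 30 - 60 minutes at room temperature; luminescence read.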
# TDP1 cell CPT: DT40-hTDP1 cell growth loss with CPT; chicken DT40 Tdp1-/-;hTDP1 cells + 20 nM CPT, ATP luminescence, 48 h; Potency, µM (series often up to 46.2 µM), for inactives: top-dose activity change, negative = growth inhibition, actives largely listed as inhibitors; 12% of 420,000 active; note: potency is the fitted concentration of half-maximal effect; % is set by controls: 0 for no effect and ±100 for the full control effect; nearly all actives have a fitted effect of over 55% in size
#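 Chicken DT40 Tdp1-/- cells stably complemented with human TDP1 were seeded at 400 cells/well in medium containing 20 nM camptothecin, exposed to pin-transferred compounds, and grown at 37 °C for at least 48 hr. Viability was read as ATP luminescence.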
# D3 antag: blocks the human D3 dopamine receptor; AID 652054; D3R cells, DiscoveRx beta-arrestin luminescence, antagonist mode; active compounds read low; 2.5% of 360,000 active; max response, negative = inhibition, %; P35462; in the data active = max response below about -50%; inconclusive = no clear call, values can overlap the other calls; note: % is set by controls: 0 for no effect and ±100 for the full control effect
#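 Cells expressing the human receptor were seeded at 1500 cells/well, incubated overnight at 37 degrees C in 5% CO2, then exposed to library compounds with dopamine controls for 90 minutes at 37 degrees C before luminescent detection.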
# IL-1B inflam inh: blocks inflammasome-driven IL-1 beta release | AID 743279 | 4.7% of 360,000 active | activity change, % at 57.5 µM | THP-1 LPS/ATP IL-1B secretion, AlphaLISA, 16 h; active compounds read low; in the data active = activity change below about -50%; inconclusive = mostly about -30% to -49%; note: % is set by controls: 0 for no effect and ±100 for the full control effect
#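 THP-1 cells pretreated 1 hr with compounds (up to 57.5 uM final), then stimulated with LPS (250 ng/mL final) plus ATP (1.25 mM final); secreted IL-1B measured by AlphaLISA after 16 hr, decreased signal indicating inhibition.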
# DT40 TDP1 no CPT: qHTS for Inhibitors of human tyrosyl-DNA phosphodiesterase 1 (TDP1): qHTS in cells in absence of CPT | DT40 Tdp1-/- hTDP1 cells, no CPT, ATP luminescence, 48 h | Potency, µM (highest dose often 46.2 µM), for the others: at the highest dose activity change, negative = growth inhibition, usual class: inhibitors | 15% of 420,000 active; note: potency is the fitted concentration of half-maximal effect; % is set by controls: 0 for no effect and ±100 for the full control effect; nearly all actives have a fitted effect of over 55% in size
#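 Compound effects on proliferation are scored in DT40 Tdp1-/-;hTDP1 cells in the absence of CPT. ATP levels (CellTiter-Glo luminescence) are recorded after a ≥48 hr, 37 °C incubation.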
# ClpP mod: qHTS Assay for Activators of ClpP; purified B. subtilis ClpP, FRET peptide cleavage, 20 min; Potency, µM (series often up to 57.5 µM), for inactives: at the highest dose activity change, negative = active; 1.9% of 340,000 active; active = well fitted falling curve with a large enough effect; inconclusive = small, poorly fitted or top-dose-only effect; inactive = no such curve, though single readings can be large or run the other way; note: potency is the fitted concentration of half-maximal effect; the source files actives as falling curves though it sought activators and does not explain the sign; nearly all actives have a fitted effect of over 65% in size
#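 Purified B. subtilis ClpP, 10 microg/mL final in Tris/HCl pH8 with KCl, BSA, glycerol and Tween-20, cleaved an Abz/nitrotyrosine-quenched decapeptide. Fluorescence (ex 320, em 430) was read at 0 and 20 min at room temperature. Delta was normalized to 5.8 microM ADEP and DMSO/no-enzyme controls.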
# Starred values were filed as active, the others as inactive; ? = inconclusive; / = no result given; [ ] = remark or other dose. Unless noted, calls come from the whole dose curve; as a rule, active = well fitted inhibition curve with a large enough effect; inconclusive = small, poorly fitted or top-dose-only effect; inactive = flat fitted curve, though single readings scatter.
SMILES,D3 ag,TDP1 cell CPT,D3 antag,IL-1B inflam inh,DT40 TDP1 no CPT,ClpP mod
Cc1ccc(NC(=O)c2ncn(CCCN[C@H](C)c3cccc4ccccc34)n2)cc1C,-23,16µM*,-2,-4,15µM*,0%
Cc1cccc(-n2ncc3c(NC4CCCC4)ncnc32)c1,-15,21µM*,/,/,-52%,-12%
Cc1onc(-c2ccccc2)c1C(=O)NC(=S)NNC(=O)c1cccnc1,5,2%,-13,3,?,-1%
COc1ccc(C(=O)c2ccccc2)cc1Br,3,-17%,20,-53*,0%,0%
O=C(NCC1CCCO1)C1CC(c2ccc(Cl)c(Cl)c2)=NO1 (centres undefined),1,18µM*,-25,10,?,0%
CC1(C)C=C(c2ccc(C=O)s2)CC(C)(C)N1C=O,-6,1%,-20,26,-25%,22µM*
O=C(COCc1cc(-c2ccc(F)cc2)on1)Nc1cc(Cl)ccc1O,18,?,/,/,?,0%
Cc1ccccc1NC(=O)c1ccc(CNS(=O)(=O)c2ccc3c(c2)C(C)(C)C(=O)N3C)cc1,5,?,/,/,?,0%
Cc1cc(Cl)ccc1OCC(=O)NCC1Cc2cc(-c3cnccn3)ccc2O1 (centres undefined),/,-3%,/,/,1%,/
Cc1ccc(OCCC(=O)OCC(=O)Nc2ccc(C)c(S(=O)(=O)N3CCOCC3)c2)cc1,0,0%,0,-13,9%,-3%
COc1cccc(OCCOc2c(OC)cccc2OC)c1,-7,-27%,5,-60*,?,1%
COC(=O)c1c(C)nn(-c2ccc(F)cc2)c1-n1cccc1,-7,?,/,/,?,0%
COCc1c(C(=O)N2CCN(Cc3c(F)cccc3Cl)CC2)oc2ccccc12,17,?,6,-29,21µM*,/
COc1ccccc1OCCNC(=O)/C=C/c1ccc([N+](=O)[O-])cc1,-10,-9%,-4,11,-30%,1%
CSc1ccccc1NC(=O)CN(C)C(=O)CNC(=O)c1ccc(Oc2ccccc2)cc1,4,?,18,46,?,-1%
Cc1ccc2nc(N(Cc3cccnc3)C(=O)Cc3ccccc3)sc2c1,-10,-10%,/,/,-17%,1%
Cc1cc(OCc2cc(C(=O)N(C)C(C)c3ccccn3)no2)cc(C)c1Cl (centres undefined),17,18µM*,20,-12,?,2%
C=CCN(CC=C)C(=O)Nc1ccc2nc(C)sc2c1,11,-25%,6,15,21µM*,/
CCN(C(=O)C1CCN(S(=O)(=O)c2ccc3c(c2)CCCN3C(C)=O)CC1)c1cccc(C)c1,8,?,/,/,23µM*,1%
Cc1cc(Cl)cc(C)c1OCCCCCn1ccnc1,-18,18µM*,-8,-91*,?,0%
CC(=O)N1CCN(S(=O)(=O)c2cccc(C(=O)NNC(=O)COc3ccc(F)cc3)c2)CC1,5,-1%,1,73,-3%,-5%
COc1ccc(Cn2ccc3nc(C)c(C(=O)N4CCN(c5ccc(F)cc5)CC4)cc3c2=O)cc1,12,23µM*,/,/,15µM*,0%
COc1ccccc1/C=C(/C(=O)OCC(=O)Nc1ccccc1C(C)C)c1ccccc1,-4,?,-29,-11,21µM*,-2%
Cn1c(=O)c2nc(-c3ccccc3)oc2c2ccccc21,-3,-24%,-20,2,16µM*,11µM*
O=C(NCc1ccco1)c1ccc2c(=O)n(Cc3ccco3)c(SCC(=O)N3CCCC3)nc2c1,0,26µM*,13,-13,?,-9%
SMILES,D3 ag,TDP1 cell CPT,D3 antag,IL-1B inflam inh,DT40 TDP1 no CPT,ClpP mod
COc1ccc2oc(C(=O)NCC(c3ccco3)N(C)C)c(C)c2c1 (centres undefined),-4,-2%,7,-7,-8%,28µM*
CC(C)c1nc(NCCO)c(C#N)c2c1CCCC2,3,-24%,-10,30,-39%,/
Cc1ccc(C)c(OCCCCCn2ccnc2)c1,-7,?,6,-11,?,0%
COc1ccc(-c2nc3cc(F)ccc3cc2CN(C(=O)c2ccc3c(c2)OCO3)C2CC2)cc1,/,17%,/,/,-12%,/
Cc1cccc(-n2c(SCC(N)=O)nc3c(c2=O)C2(CCCC2)Cc2ccccc2-3)c1,-14,0%,-14,-19,0%,?
Cc1ccccc1NS(=O)(=O)c1cccc2nonc12,-9,-24%,-24,2,3%,0%
COc1ccc(CN2CCCC(C(=O)Nc3cccc(-n4cccn4)c3)C2)cc1 (centres undefined),-13,?,-27,?,?,0%
O=C(Nc1ccc([N+](=O)[O-])cc1)c1ccc(Cn2cc([N+](=O)[O-])cn2)cc1,0,18µM*,-5,-8,13µM*,0%
S=C(NNc1ccnc2cc(Cl)ccc12)Nc1ccccc1Cl,-14,4.1µM*,-24,-91*,2.6µM*,-4%
CN(Cc1nc(-c2ccc(Cl)cc2)no1)C(=O)CCN1C(=O)[C@H]2CC=CC[C@H]2C1=O,1,-26%,15,-13,-7%,-2%
CCOc1ccccc1NC(=O)CCc1c(C)nn(-c2ccc(N3CCOCC3)nn2)c1C,-1,?,/,/,?,-1%
CC(C)C(NC(=O)c1cccc(S(=O)(=O)N2CCOCC2)c1)C(=O)NCc1ccc(Cl)cc1 (centres undefined),2,?,26,-23,?,0%
OC1(c2cccnc2)CCN(Cc2ccc3c(c2)CN(Cc2cccc(C(F)(F)F)c2)CCO3)CC1,/,-22%[9.04 µM],/,/,26µM*,/
Cc1ccnn1CC(=O)N/N=C/c1cn[nH]c1-c1ccc(F)cc1,1,-3%,8,1,-8%,0%
